Assay results reported in PubChem BioAssay (Tox21).
Inconclusive results are not listed. Where a call stands in place of a potency, no number is given. Active and inactive are the calls of the source. Unless noted, calls come from the whole dose curve. Square brackets hold non-standard residues; d marks the D form. Peptide text beside a SMILES is read from it. * marks the point of attachment. Sta = CC(C)C[C@H](N)[C@@H](O)CC(=O)O; Isovaleryl = CC(C)CC(=O)*

What was measured:
[1] = target: 5-hydroxytryptamine receptor 2A (Homo sapiens) (UniProt P28223); assay: 5-hydroxytryptamine receptor 2A (HTR2A) small molecule antagonists, cell-based qHTS assay (AID 1963586); note: nearly all actives have a fitted effect of over 45% in size; note: potency is the fitted concentration of half-maximal effect
Method in brief: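 Antagonist-mode intracellular calcium assay: DOI (4 nM) added after 5 min compound pre-incubation at room temperature to dye-loaded HTR2A-CHO cells. Fluorescence followed for 3 min, sampled every second.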

[2] = target: 5-hydroxytryptamine receptor 2A (Homo sapiens) (UniProt P28223); assay: 5-hydroxytryptamine receptor 2A (HTR2A) small molecule agonists, cell-based qHTS assay (AID 1963587); note: nearly all actives have a fitted effect of over 30% in size; note: potency is the fitted concentration of half-maximal effect
Method in brief: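 HTR2A-CHO cells, plated 18 h at 37 C/5% CO2, dye-loaded 1 h at 37 C; compounds in DMSO added by pin tool (agonist mode). Intracellular calcium flux read as kinetic fluorescence on FDSS over 2 min at 1 s intervals.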

[3] = target: Muscarinic acetylcholine receptor M1 (Homo sapiens) (UniProt P11229); assay: Cholinergic receptor muscarinic 1 (CHRM1) small molecule antagonists, cell-based qHTS assay (AID 1963588); note: nearly all actives have a fitted effect of over 40% in size
Method in brief: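 CHRM1-CHO calcium-flux assay, antagonist mode. Cells were seeded 18 h, dye-loaded 1 h at 37 C and given compound for 5 min at RT, then acetylcholine was added at 50nM. FDSS fluorescence was read 3 min; 15 concentrations, three runs.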

[4] = target: Muscarinic acetylcholine receptor M1 (Homo sapiens) (UniProt P11229); assay: Cholinergic receptor muscarinic 1 (CHRM1) small molecule agonists, cell-based qHTS assay (AID 1963589); note: nearly all actives have a fitted effect of over 35% in size
Method in brief: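 Each compound was tested at 15 concentrations across three independent runs on dye-loaded CHO cells stably expressing human CHRM1, reading intracellular calcium fluorescence kinetically at 1 sec intervals.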

[5] = target: Beta-2 adrenergic receptor (Homo sapiens) (UniProt P07550); assay: Adrenergic beta2 receptor (ADRB2) small molecule antagonists, cell-based qHTS assay (AID 1963592); note: series mostly up to about 92 µM; nearly all actives have a fitted effect of over 50% in size
Method in brief: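 Cells (CHO, stable ADRB2 overexpression) incubated 18-20hr at 37C; compounds added from DMSO; agonist mix (1nM isoproterenol, 100uM IBMX, 25uM Ro-20-1724) added; 0.5hr RT; d2-cAMP and anti-cAMP-cryptate added; 1hr RT; 665/615 nm read.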

[6] = target: Beta-2 adrenergic receptor (Homo sapiens) (UniProt P07550); assay: Adrenergic beta2 receptor (ADRB2) small molecule agonists, cell-based qHTS assay (AID 1963593);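 note: CHO cells stably overexpressing human ADRB2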
Method in brief: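 CHO cells stably over-expressing ADRB2 were plated overnight at 37C, then dosed with compounds plus a stimulation mix containing 100uM IBMX and 25uM Ro-20-1724 for 0.5hr at room temperature. cAMP was measured by HTRF competition, 1hr.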

[7] = target: D(2) dopamine receptor (Homo sapiens) (UniProt P14416); assay: Dopamine D2 receptor (DRD2) small molecule agonists, cell-based qHTS assay (AID 1963594); note: nearly all actives have a fitted effect of over 35% in size
Method in brief: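 HEK293 cells stably expressing DRD2 were cultured 24 h at 37 C, then given Ro20-1724 (0.1 mM final) and compounds for 10 min at room temperature. NKH477 (200nM) was then added for 30 min. cAMP was read by HTRF.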

[8] = target: D(2) dopamine receptor (Homo sapiens) (UniProt P14416); assay: Dopamine D2 receptor (DRD2) small molecule antagonists, cell-based qHTS assay (AID 1963595; active = well fitted inhibition curve with a large enough effect in the signal ratio in the repeat runs, with a control signal flat; the % refers to the signal ratio)
Method in brief: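 Human DRD2 antagonist qHTS measuring cAMP by HTRF. The cells are exposed to compound for 10 min, then to NKH477 (200 nM) and quinpirole (12 nM) for 30 min at RT, with Ro20-1724 (0.1 mM) present throughout.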

[9] = target: Gonadotropin-releasing hormone receptor (Homo sapiens) (UniProt P30968); assay: Human gonadotropin-releasing hormone receptor (GnRHR) small molecule agonists, calcium flux assay in GnRHR-HEK293 cells (AID 1920063); note: nearly all actives have a fitted effect of over 35% in size
Method in brief: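 Fluorescence kinetics (480 nm excitation, 540 nm emission; 3 min, 1 s steps) report calcium mobilisation in human GnRHR-HEK293 cells in agonist mode. Dye incubation: 1 h, 37 C.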

[10] = target: KiSS-1 receptor (Homo sapiens) (UniProt Q969F8); assay: Human kisspeptin (KISS1R) small molecule agonists, calcium flux assay in KISS1R-HEK293 cells (AID 1920064; active = well fitted activation curve with a large enough effect in the repeat runs)
Method in brief: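 Measures KISS1R agonism through calcium-sensitive dye fluorescence in stably transfected HEK293 cells, read for 3 min after pin-tool compound delivery; 15-point titrations in triplicate.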

[11] = G protein-coupled receptor (GPCR) small molecule agonists, calcium flux assay: HEK293 wild type cell line counter screen (AID 1920065)
Method in brief: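 Readout: fluorescence at 480 nm excitation/540 nm emission, sampled at 1 s intervals for 3 min. Cells had been cultured 18 h, then dye-loaded 1 h at 37 C before compound or ATP addition.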

[12] = p53 small molecule agonists, cell-based qHTS assay with human liver microsomes: qHTS cell viability counter screen (AID 1963579); note: nearly all actives have a fitted effect of over 45% in size; note: potency is the fitted concentration of half-maximal effect
Method in brief: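 Viability of p53RE-bla cells is measured as CellTiter-Glo luminescence following a 16 h, 37 C incubation with compound, liver microsomes from human donors and NADPH.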

[13] = p53 small molecule agonists, cell-based qHTS assay: qHTS cell viability counter screen (AID 1963581); note: nearly all actives have a fitted effect of over 45% in size; note: potency is the fitted concentration of half-maximal effect
Method in brief: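 In the same plates used for the p53 bla reporter, HCT-116 cells given compounds for 16 h at 37 C received CellTiter-Glo; luminescence was recorded 30 min later at room temperature.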

[14] = cAMP Responsive Elements (CRE) small molecule agonists, cell-based qHTS assay (AID 1963590)
Method in brief: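 Cell line: CRE-bla HEK 293T; medium DMEM/10% dialyzed FBS/0.1 mM NEAA/1 mM pyruvate/25 mM HEPES; 3 h compound exposure; beta-lactamase FRET readout after 2 h substrate loading at RT.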

[15] = cAMP Responsive Elements (CRE) small molecule antagonists, cell-based qHTS assay (AID 1963591; active = well fitted inhibition curve with a large enough effect in the signal ratio in the repeat runs, not every such curve was filed as active; the % refers to the signal ratio)
Method in brief: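 Inhibition of NKH477-driven (0.25 uM final) CRE-beta-lactamase signal in HEK293T cells, 3 h compound exposure at 37 °C, detected by FRET substrate fluorescence.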

[16] = p53 small molecule agonists, cell-based qHTS assay with rat liver microsomes: qHTS cell viability counter screen (AID 1963580); note: nearly all actives have a fitted effect of over 45% in size
Method in brief: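 p53RE-bla HCT-116 cells (4,000/well) rested 5 h at 37 C, then given Tox21 compounds in DMSO with rat liver microsomes (0.5 mg/mL final) plus NADPH (0.5 mg/mL final) for 16 h at 37 C. Viability read by CellTiter-Glo luminescence after 30 min at room temperature.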

[17] = p53 small molecule agonists, cell-based qHTS assay with human liver microsomes (AID 1963577);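 note: p53 response element beta-lactamase reporter cells with liver microsomes plus NADPH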
Method in brief: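 HLM-supplemented p53RE-bla reporter assay: 16 h compound exposure at 37 C, microsomes and NADPH each 0.5 mg/mL final, read by fluorescence intensity.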

[18] = p53 small molecule agonists, cell-based qHTS assay with rat liver microsomes (AID 1963578)
Method in brief: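 Quantitative HTS of the Tox21 10K library: p53RE-bla cells, rat liver microsomes plus NADPH at 0.5 mg/mL final each, 16 h at 37 C, beta-lactamase fluorescence detection.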

[19] = p53 small molecule agonists, cell-based qHTS assay (AID 1963582; active = well fitted activation curve with a large enough effect in the signal ratio in the repeat runs, not every such curve was filed as active; the % refers to the signal ratio)
Method in brief: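 Compounds are pin-transferred in DMSO onto p53RE-bla cells and incubated 16 h at 37 C. The B/G FRET beta-lactamase substrate is then applied for 2 h at RT and fluorescence recorded.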

Muscarinic acetylcholine receptor M1 (Homo sapiens), sequence (P11229 whole entry, looked up): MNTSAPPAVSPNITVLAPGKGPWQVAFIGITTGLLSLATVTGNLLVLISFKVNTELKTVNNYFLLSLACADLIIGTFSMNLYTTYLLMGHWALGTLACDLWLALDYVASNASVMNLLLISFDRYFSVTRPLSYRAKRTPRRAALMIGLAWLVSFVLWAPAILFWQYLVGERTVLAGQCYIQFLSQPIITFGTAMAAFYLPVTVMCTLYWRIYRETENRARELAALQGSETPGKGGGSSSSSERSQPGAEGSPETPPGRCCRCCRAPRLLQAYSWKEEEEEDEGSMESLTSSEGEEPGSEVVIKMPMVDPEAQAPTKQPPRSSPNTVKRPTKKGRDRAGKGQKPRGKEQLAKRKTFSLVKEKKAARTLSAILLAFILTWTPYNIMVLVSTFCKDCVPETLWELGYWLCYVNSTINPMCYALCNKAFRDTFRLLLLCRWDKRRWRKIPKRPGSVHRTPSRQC
D(2) dopamine receptor (Homo sapiens), sequence (P14416 whole entry, looked up): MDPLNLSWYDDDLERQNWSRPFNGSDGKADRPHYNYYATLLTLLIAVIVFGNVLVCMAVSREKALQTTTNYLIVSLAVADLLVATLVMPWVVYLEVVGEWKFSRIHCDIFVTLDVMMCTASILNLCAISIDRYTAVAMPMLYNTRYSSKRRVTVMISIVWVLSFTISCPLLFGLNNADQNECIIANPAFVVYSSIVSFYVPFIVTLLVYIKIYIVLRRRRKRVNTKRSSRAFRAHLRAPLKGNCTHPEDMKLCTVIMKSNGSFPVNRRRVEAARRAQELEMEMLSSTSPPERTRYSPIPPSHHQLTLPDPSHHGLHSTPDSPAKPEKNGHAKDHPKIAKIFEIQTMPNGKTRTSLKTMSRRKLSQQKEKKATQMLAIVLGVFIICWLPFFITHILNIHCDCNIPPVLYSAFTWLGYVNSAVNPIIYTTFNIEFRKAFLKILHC
Beta-2 adrenergic receptor (Homo sapiens), sequence (P07550 whole entry, looked up): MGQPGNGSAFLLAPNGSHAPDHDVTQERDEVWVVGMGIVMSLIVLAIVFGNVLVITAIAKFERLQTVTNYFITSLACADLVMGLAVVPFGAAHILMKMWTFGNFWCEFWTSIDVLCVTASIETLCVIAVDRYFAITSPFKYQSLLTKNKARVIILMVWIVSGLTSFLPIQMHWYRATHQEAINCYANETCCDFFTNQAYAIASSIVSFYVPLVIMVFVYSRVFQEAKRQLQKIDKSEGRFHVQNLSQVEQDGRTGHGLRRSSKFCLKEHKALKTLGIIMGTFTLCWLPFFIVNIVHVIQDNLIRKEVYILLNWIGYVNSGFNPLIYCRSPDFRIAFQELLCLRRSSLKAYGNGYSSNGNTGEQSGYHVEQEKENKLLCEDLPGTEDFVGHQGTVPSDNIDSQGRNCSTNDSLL
5-hydroxytryptamine receptor 2A (Homo sapiens), sequence (P28223 whole entry, looked up): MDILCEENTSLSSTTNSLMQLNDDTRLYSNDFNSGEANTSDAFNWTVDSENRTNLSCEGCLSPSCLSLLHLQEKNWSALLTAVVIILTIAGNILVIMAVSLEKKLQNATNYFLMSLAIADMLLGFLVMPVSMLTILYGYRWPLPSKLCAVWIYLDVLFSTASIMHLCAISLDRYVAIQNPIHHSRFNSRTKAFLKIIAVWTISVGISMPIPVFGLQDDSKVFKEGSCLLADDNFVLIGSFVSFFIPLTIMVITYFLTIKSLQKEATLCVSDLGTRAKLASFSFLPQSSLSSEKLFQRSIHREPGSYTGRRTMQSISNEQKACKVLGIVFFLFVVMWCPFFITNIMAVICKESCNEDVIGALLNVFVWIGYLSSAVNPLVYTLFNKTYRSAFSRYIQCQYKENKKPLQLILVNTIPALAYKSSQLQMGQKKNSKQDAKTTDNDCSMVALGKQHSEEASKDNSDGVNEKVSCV
KiSS-1 receptor (Homo sapiens), sequence (Q969F8 whole entry, looked up): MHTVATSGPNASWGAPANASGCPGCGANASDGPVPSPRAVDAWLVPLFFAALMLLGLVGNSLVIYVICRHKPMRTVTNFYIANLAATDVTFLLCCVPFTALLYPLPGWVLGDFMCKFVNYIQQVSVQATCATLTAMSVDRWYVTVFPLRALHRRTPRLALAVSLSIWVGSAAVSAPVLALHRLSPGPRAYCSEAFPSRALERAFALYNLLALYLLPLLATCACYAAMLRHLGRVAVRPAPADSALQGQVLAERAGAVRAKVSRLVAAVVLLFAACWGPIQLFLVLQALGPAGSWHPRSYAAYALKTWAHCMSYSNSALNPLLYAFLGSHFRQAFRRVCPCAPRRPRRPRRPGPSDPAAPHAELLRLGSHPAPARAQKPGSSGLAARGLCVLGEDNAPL
Gonadotropin-releasing hormone receptor (Homo sapiens), sequence (P30968 whole entry, looked up): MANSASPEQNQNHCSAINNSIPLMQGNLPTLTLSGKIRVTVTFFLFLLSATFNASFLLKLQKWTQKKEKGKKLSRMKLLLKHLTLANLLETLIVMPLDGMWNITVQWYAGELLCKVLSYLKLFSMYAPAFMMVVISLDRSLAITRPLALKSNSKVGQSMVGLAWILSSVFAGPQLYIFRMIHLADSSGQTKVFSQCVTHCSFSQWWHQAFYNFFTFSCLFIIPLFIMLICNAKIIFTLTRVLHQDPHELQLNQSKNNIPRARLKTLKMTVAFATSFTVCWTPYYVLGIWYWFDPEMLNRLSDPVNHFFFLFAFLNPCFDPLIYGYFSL

Structure (SMILES): CC(C)(C)c1ccc(O)cc1
- Potency [1]: inactive
- Potency [2]: inactive
- Potency [3]: inactive
- Potency [4]: inactive
- Potency [5]: inactive
- Potency [6]: inactive
- Potency [7]: inactive
- Potency [8]: inactive

Structure (SMILES): N#CN
- Potency [9]: inactive
- Potency [10]: inactive
- Potency [11]: inactive
- Potency [12]: inactive
- Potency [13]: inactive
- Potency [1]: inactive
- Potency [2]: inactive
- Potency [3]: inactive
- Potency [4]: inactive
- Potency [14]: inactive
- Potency [15]: inactive
- Potency [5]: inactive
- Potency [6]: inactive
- Potency [7]: inactive
- Potency [8]: inactive

Structure (SMILES): C#C[C@]1(O)CC[C@H]2[C@@H]3CCC4=CC(=O)CCC4=C3C=C[C@@]21CC
- Potency [9]: inactive
- Potency [10]: inactive
- Potency [11]: inactive
- Potency [12]: inactive
- Potency [2]: inactive
- Potency [3]: inactive
- Potency [4]: inactive
- Potency [7]: inactive
- Potency [8]: inactive

Structure (SMILES): O=C(O)C1(c2ccc3c(c2)OC[C@H](Cc2ccc(-c4ccccc4)cc2)[C@H]3O)CCCC1
- Potency [11]: inactive
- Potency [12]: 40.8 µM (active)
- Potency [16]: inactive
- Potency [13]: 32.4 µM (active)
- Potency [1]: 5.3 µM (active)
- Potency [2]: 54.9 µM (active)
- Potency [7]: inactive
- Potency [8]: inactive

Structure (SMILES): CC(C)CC(=O)N[C@H](C(=O)N[C@H](C(=O)N[C@@H](CC(C)C)[C@@H](O)CC(=O)N[C@@H](C)C(=O)N[C@@H](CC(C)C)[C@@H](O)CC(=O)O)C(C)C)C(C)C (Isovaleryl-VV[Sta]A[Sta]-OH)
- Potency [2]: inactive
- Potency [3]: inactive
- Potency [4]: inactive

Structure (SMILES): O=C(O)/C=C/C(=O)O
- Potency [17]: inactive
- Potency [18]: inactive
- Potency [16]: inactive
- Potency [13]: inactive
- Potency [19]: inactive

Structure (SMILES): c1ccccc1
- Potency [17]: inactive
- Potency [18]: inactive
- Potency [12]: inactive
- Potency [16]: inactive
- Potency [13]: inactive
- Potency [19]: inactive
